TGFb SMAD3 inh: TGF-b pathway inhibition | Potency, µM (doses to about 46.1 µM), without a hit: at the highest dose activity, negative = inhibition, usual class: inhibitors | AID 588855 | HepG2 CAGA-GFP TGF-b/SMAD3 reporter, GFP fluorescence, 18 h; TGF-beta stimulated, 500 pg/mL final | hit rate 1.2% among 410,000; also: % is scaled to controls: 0 for no effect and ±100 for the full control effect; nearly all actives have a fitted effect of over 65% in size
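Cell-based qHTS in HEPG2 carrying a CAGA-GFP Smad reporter; compounds added before 500 pg/mL final TGF-beta, 18 h incubation at 37 degrees C, GFP fluorescence quantified per cell by imaging cytometry.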
DT40 TDP1 CPT: DT40-hTDP1 cell growth loss with CPT. chicken DT40 Tdp1-/-;hTDP1 cells + 20 nM CPT, ATP luminescence, 48 h. hit rate 12% among 420,000. AID 686979. Potency, µM (series often up to 46.2 µM), for inactives: top-dose activity change, negative = growth inhibition, hits mostly inhibitors; also: % is scaled to controls: 0 for no effect and ±100 for the full control effect; nearly all actives have a fitted effect of over 55% in size
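Cell growth measured by CellTiter-Glo luminescence after a minimum 48 h, 37 C compound exposure with 20 nM CPT in Tdp1-knockout DT40 cells stably expressing hTDP1, seeded 400/well; qHTS titration format.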
HT1080-NT tox: kills 2HG-producing HT-1080-NT fibrosarcoma cells; HT-1080-NT fibrosarcoma viability, CellTiter-Glo ATP luminescence, 48 h; Potency, µM (doses to about 46.1 µM), for inactives: top-dose activity, negative = less viability, most hits filed as cytotoxic; hit rate 1.6% among 360,000;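 also: NT is the 2HG producing partner of a matched IDH1 knockdown line; 0% = DMSO-treated cells and -100% = media-only wells without cells; nearly all actives have a fitted effect of over 55% in size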
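Viability of the 2HG-overproducing fibrosarcoma line after 48 hours of compound exposure at 37 degrees C was determined by luminescence with CellTiter-Glo, and concentration-effect curves were then fitted and categorized.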
HT1080 IDH1KD tx: HT-1080 IDH1 knockdown cell toxicity (counter line) | Potency, µM (top dose mostly 46.1 µM), inactives show top-dose activity, negative = toxicity, usual class: cytotoxic | hit rate 2% among 360,000 | HT-1080 IDH1 knockdown viability, ATP luminescence, 48 h;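 also: 0% = DMSO wells and -100% = cell-free medium wells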
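Using the IDH1-knockdown HT-1080 line run in the same batch and compound series as the NT line, viability after 48 h at 37 °C was determined by CellTiter-Glo luminescence and expressed as % activity.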
DT40 TDP1 no CPT: qHTS for Inhibitors of human tyrosyl-DNA phosphodiesterase 1 (TDP1): qHTS in cells in absence of CPT; DT40 Tdp1-/- hTDP1 cells, no CPT, ATP luminescence, 48 h; Potency, µM (highest dose often 46.2 µM), without a hit: at the highest dose activity change, negative = growth inhibition, usual class: inhibitors; hit rate 15% among 420,000; also: % is scaled to controls: 0 for no effect and ±100 for the full control effect; nearly all actives have a fitted effect of over 55% in size
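Seeded 400 DT40-hTDP1 cells/well (vehicle DMSO, no 20 nM CPT); pinned compounds; ≥48 hr at 37 °C; CellTiter-Glo luminescence as viability measure.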
HepG2 viability: kills HepG2 cells in TGF-b inhibitor counter-screen. HepG2 CAGA-GFP viability, ATP luminescence, 18 h. Potency, µM (doses to about 46.1 µM), inactives show top-dose activity change, negative = cytotoxicity, usual class: cytotoxic. hit rate 0.76% among 410,000
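HepG2 CAGA-GFP cells (1000/well, DMEM with 1% FBS) received compound, then TGF-beta at 500 pg/mL final, and were incubated 18 hours at 37 degrees C. Viability was read by CellTiter-Glo luminescence. Media-only wells were set as complete cell-killing and DMSO as no toxicity.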
Numbers without * were called inactive; u = inconclusive; x = not tested or not shown; ! = a repeat was not active. Only some compounds are listed: those with a hit (about 17% of all), similar ones and a draw of the others. Calls follow the shape of the dose curve; as a rule, active = well fitted curve in the direction sought with a large enough effect; inconclusive = small, poorly fitted or top-dose-only effect, or another doubt; inactive = no such curve, though single readings can be large; an effect the other way counts as inactive or inconclusive. Potency is read from the fitted curve at half-maximal effect.

SMILES	TGFb SMAD3 inh	DT40 TDP1 CPT	HT1080-NT tox	HT1080 IDH1KD tx	DT40 TDP1 no CPT	HepG2 viability
CN(C)c1ccc(C=NC2CCc3ccccc32)cc1 (stereo not drawn)	0%	-1%	x	x	-20%	-7%
C#CCNc1c2c(nc3ncnn13)CC(C)CC2 (stereo not drawn)	6%	-9%	13%	2%	16%	0%
O=C(Cn1nnc(-c2ccccc2F)n1)Nc1cccc2ncccc12	-5%	-7%	-9%	-8%	2%	-4%
CN(C)c1ccc(/C=C/c2ccncc2)cc1	10%	-2%	-1%	-1%	26µM*!	2%
CCOC(=O)N1CCN(CC(=O)Nc2nccs2)CC1	-3%	0%	16%	8%	0%	-2%
CC(C)(C)Cc1c(-c2ccc(Cl)cc2)nc2ccc(Cl)cn12	u	u	u	u	u	-29%
Cc1nn(Cc2ccc(F)cc2)c(C)c1NC(=O)c1cc(-c2ccc3c(c2)OCO3)on1	18%	u	u	2%	13µM*	-13%
CC(C)(C)c1ccccc1NC(=O)CSc1nc(-c2cccs2)cc(C(F)(F)F)n1	u	21µM*	x	x	u	-7%
CCn1c(Cc2ccccc2)nnc1SCC(=O)Nc1ccc(S(N)(=O)=O)cc1	0%	-9%	10%	-1%	0%	-7%
COP(=O)(OC)c1ccc(NCc2cc(O)ccc2O)cc1	-12%	4.6µM*	-1%	0%	4.1µM*	8%
COc1ccc(N2CCN(C(=O)COC(=O)Cc3cccc(OC)c3)CC2)cc1	11%	-30%	0%	1%	1%	-2%
CCSc1nc(C)cc(C)c1S(=O)(=O)c1ccccc1C	-37%	u	0%	-12%	21µM*	-10%
Cc1cccc(NC(=O)c2nc[nH]c2C(=O)N[C@@H](CC(C)C)C(=O)OC(C)(C)C)c1	u	u	u	u	u	-66%
CN1CCN(CCc2ccc(Cl)c(Cl)c2)CC1	x	u	x	x	30µM*	x
O=C(CSc1nc2ncccc2o1)Nc1ccc(Cl)cc1F	-11%	-6%	x	x	u	-9%
Cn1c(=O)c2sccc2n2c(CCCC(=O)NCc3ccccc3)nnc12	-17%	-27%	x	x	-20%	-5%
c1cnc2ccc(-c3ccc4ncccc4c3)cc2c1	3%	u	-29%	u	4.1µM*	-22%
Cc1cc(Cl)ccc1NNC(=O)c1cccs1	-9%	-3%	u	u	-10%	14%
CN(C)CCNc1c(N)c(=O)oc2ccccc12	-5%	u	12%	1%	u	-2%
CC(NCc1ccc2c(c1)n(C)c(=O)n2C)c1ccccc1 (stereo not drawn)	-13%	-15%	x	x	-1%	-14%
O=C(CCS(=O)(=O)c1ccc2c(c1)NC(=O)CS2)NCCc1ccccc1	-2%	8%	12%	-5%	6%	-8%
Cc1ccc(CNCc2cccn2-c2nnc(N3CCCC3)s2)cc1	-31%	u	x	x	16µM*	-42%
C=C(C)Cn1c2ccc(NC(=O)NCc3ccc(F)cc3)cc2c(=O)n1C	12%	-15%	-4%	-10%	-26%	-11%
COc1ccc(CCNC(=O)CSC2=Nc3ccccc3C3=NC(CCC(=O)NCc4ccccc4)C(=O)N23)cc1OC (stereo not drawn)	-4%	-23%	x	x	2%	-11%
COc1ccc(C(=O)CN2C(=O)c3ccccc3S2(=O)=O)cc1	0%	8%	27%	3%	-6%	-26%
SMILES	TGFb SMAD3 inh	DT40 TDP1 CPT	HT1080-NT tox	HT1080 IDH1KD tx	DT40 TDP1 no CPT	HepG2 viability
CCCCNC(=O)O[C@@H]1C[C@@H]2CCN3C(=O)CCC[C@H]([C@H]1CC)[C@H]23	4%	14µM*	15%	13%	10µM*	10%
CC(C)=CCN1CCN(Cc2c[nH]c3ccccc23)CC1CCO (stereo not drawn)	6%	u	-2%	-11%	u	5%
O=C(c1ccc(COc2ccccc2Br)o1)N1N=C(C(F)F)CC1(O)C(F)F (stereo not drawn)	u	18µM*	0%	-4%	26µM*	-88%
CCOc1ccc(NC(=O)CN2C(=O)COc3ccc(S(=O)(=O)Nc4ccccc4)cc32)cc1	u	u	x	x	u	-29%
Cc1cc(C=O)c(C)n1-c1ccc(N2CCOCC2)c([N+](=O)[O-])c1	-1%	u	-9%	-13%	u	-1%
CNS(=O)(=O)c1cn(CC(=O)N2CCN(c3cccc(Cl)c3)CC2)cc1S(=O)(=O)NC	0%	u	x	x	26µM*	-13%
COc1ccc(/C(N)=N/OC(=O)N2CCOCC2)cc1	-22%	u	-8%	-5%	21µM*	-28%
Cc1ccc(Cn2c(C)c(C(=O)NCc3ccc4c(c3)OCO4)sc2=O)cc1	-9%	u	-17%	0%	-29%	-6%
Cc1ccc(CC(=O)Nc2nc3c(s2)CCCC3)cc1	0%	u	u	u	u	-28%
O=C(NC1CCCC1)C1C(c2ccc(C(F)(F)F)cc2)=Nc2ccccc2N1C(=O)c1cc2ccccc2[nH]1 (stereo not drawn)	x	u	-29%	-25%	13µM*	x
COc1cc(=O)n2c(c1C(=O)NC(C)c1ccco1)CCN(Cc1ccnc3ccccc13)CC2 (stereo not drawn)	x	u	x	x	-11%	x
CNC(=O)C1CCN(S(=O)(=O)c2c(C)noc2/C=C/c2ccccc2F)CC1	-23%	-20%	1%	0%	-14%	-24%
Cc1ccc(S(=O)(=O)NNC(=O)C(=O)NNc2ccccn2)cc1	0%	u	-11%	-30%	u	-1%
CCOC(=O)N/N=C/c1ccc(OCCSc2ccc(Cl)cc2)c(OC)c1	-18%	15µM*	-16%	3%	26µM*	-5%
CCCOc1cccn2c(N(C=O)Cc3ccc(OC)cc3)c(CC)nc12	-24%	16µM*	1%	2%	u	1%
O=C(NC(=S)NNC(=O)c1ccccc1O)c1ccco1	13%	21µM*	u	u	18µM*	-22%
CCS(=O)(=O)Nc1ccc(C2=NN(C(=O)c3ccco3)C(c3ccco3)C2)cc1 (stereo not drawn)	u	4.6µM*	u	16µM*	4.1µM*	-14%
CC1=C(C(=O)OC2CCCC2)C(c2cccc(Cl)c2Cl)CC(=O)N1 (stereo not drawn)	u	u	x	x	23µM*	-78%
O=c1cc(-c2ccccc2)[nH]n1-c1ccc([N+](=O)[O-])cc1	u	18µM*	u	13µM*	u	-72%
CCCCNC(=S)Nc1ccc(Oc2ccccc2)cc1	u	u	-10%	-2%	21µM*	-37%
COc1cc(CNc2ccc(CNc3ncn[nH]3)cc2)cc(Cl)c1OCc1ccccc1	-9%	u	-18%	-23%	u	-38%

Screening results deposited in PubChem BioAssay by National Center for Advancing Translational Sciences (NCATS).
